“And” between values parts separate entries of the source, which are not always exact repeats. Equal values may be shown once. Inconclusive results are not listed. The source made the active and inactive calls. Calls come from the whole dose curve; as a rule, active = well fitted inhibition curve with a large enough effect; inconclusive = small, poorly fitted or top-dose-only effect; inactive = flat fitted curve, though single readings scatter.
What was measured:
[1] = qHTS profiling for inhibitors of Plasmodium falciparum proliferation (AID 504749);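 note: 0% = DMSO vehicle and full inhibition = artemisinin control; nearly all actives have a fitted effect of over 60% in size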; settings: P. falciparum in erythrocytes, SYBR Green DNA, 72 h
Outline: (§1)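 SYBR Green fluorescence of parasite DNA, read after lysis and overnight dark incubation, measured growth over 72 h in erythrocyte culture at 0.3% parasitemia and 2.5% hematocrit. Data normalised to DMSO and 0.29 uM artemisinin, with plate-drift correction.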

[2] = system: 3D7; test: as above; settings: P. falciparum in erythrocytes, SYBR Green DNA, 72 h; series mostly up to 28.7 µM
Outline: as §1

[3] = system: 7G8; test: as above; settings: P. falciparum in erythrocytes, SYBR Green DNA, 72 h; series mostly up to 28.7 µM
Outline: as §1

[4] = system: AA1029; test: as above; settings: P. falciparum in erythrocytes, SYBR Green DNA, 72 h; series mostly up to 28.7 µM
Outline: as §1

[5] = system: AS120; test: as above; settings: P. falciparum in erythrocytes, SYBR Green DNA, 72 h; series mostly up to 28.7 µM
Outline: as §1

[6] = system: ATS189; test: as above; settings: P. falciparum in erythrocytes, SYBR Green DNA, 72 h; series mostly up to 28.7 µM
Outline: as §1

[7] = system: ATS95; test: as above; settings: P. falciparum in erythrocytes, SYBR Green DNA, 72 h; series mostly up to 28.7 µM
Outline: as §1

[8] = system: C2A; test: as above; settings: P. falciparum in erythrocytes, SYBR Green DNA, 72 h; series mostly up to 28.7 µM
Outline: as §1

[9] = system: CP185; test: as above; settings: P. falciparum in erythrocytes, SYBR Green DNA, 72 h; series mostly up to 28.7 µM
Outline: as §1

[10] = system: CP191; test: as above; settings: P. falciparum in erythrocytes, SYBR Green DNA, 72 h; series mostly up to 28.7 µM
Outline: as §1

[11] = system: CP192; test: as above; settings: P. falciparum in erythrocytes, SYBR Green DNA, 72 h; series mostly up to 28.7 µM
Outline: as §1

[12] = system: CP194; test: as above; settings: P. falciparum in erythrocytes, SYBR Green DNA, 72 h; series mostly up to 28.7 µM
Outline: as §1

[13] = system: CP201; test: as above; settings: P. falciparum in erythrocytes, SYBR Green DNA, 72 h; series mostly up to 28.7 µM
Outline: as §1

[14] = system: CP211; test: as above; settings: P. falciparum in erythrocytes, SYBR Green DNA, 72 h; series mostly up to 28.7 µM
Outline: as §1

[15] = system: CP215; test: as above; settings: P. falciparum in erythrocytes, SYBR Green DNA, 72 h; series mostly up to 28.7 µM
Outline: as §1

[16] = system: CP217; test: as above; settings: P. falciparum in erythrocytes, SYBR Green DNA, 72 h; series mostly up to 28.7 µM
Outline: as §1

[17] = system: CP237; test: as above; settings: P. falciparum in erythrocytes, SYBR Green DNA, 72 h; series mostly up to 28.7 µM
Outline: as §1

[18] = system: CP238; test: as above; settings: P. falciparum in erythrocytes, SYBR Green DNA, 72 h; series mostly up to 28.7 µM
Outline: as §1

[19] = system: CP247; test: as above; settings: P. falciparum in erythrocytes, SYBR Green DNA, 72 h; series mostly up to 28.7 µM
Outline: as §1

[20] = system: CP203; test: as above; settings: P. falciparum in erythrocytes, SYBR Green DNA, 72 h; series mostly up to 28.7 µM
Outline: as §1

[21] = at 28.7 µM (top of the series), parasite line A
[22] = at 28.7 µM (top of the series), parasite line B

CC(C(=O)O)c1ccc2c(c1)[nH]c1ccc(Cl)cc12 (stereo unspecified)
inactive: activity, negative = inhibition [1, 21] 3.75% | activity, negative = inhibition [1, 22] 2.58% | Potency [2] | Potency [3] | Potency [4] | Potency [5] | Potency [6] | Potency [7] | Potency [8] | Potency [9] | Potency [10] | Potency [11] | Potency [12] | Potency [13] | Potency [14] | Potency [15] | Potency [16] | Potency [17] | Potency [18] | Potency [19]

Nc1ccc(O)c(C(=O)O)c1
inactive: activity, negative = inhibition [1, 21] -0.61% | activity, negative = inhibition [1, 22] -10.7% | Potency [2] | Potency [3] | Potency [4] | Potency [5] | Potency [6] | Potency [7] | Potency [8] | Potency [9] | Potency [10] | Potency [11] | Potency [12] | Potency [13] | Potency [20] | Potency [14] | Potency [15] | Potency [16] | Potency [17] | Potency [18] | Potency [19]

O=C(/C=C/c1ccccc1)NCCO
inactive: activity, negative = inhibition [1, 21] 4.35% | activity, negative = inhibition [1, 22] -2.74% | Potency [2] | Potency [3] | Potency [4] | Potency [5] | Potency [6] | Potency [7] | Potency [8] | Potency [9] | Potency [10] | Potency [11] | Potency [12] | Potency [13] | Potency [14] | Potency [15] | Potency [16] | Potency [17] | Potency [18] | Potency [19]

O=C(O)[C@H](O)[C@@H](O)[C@H](O)[C@H](O)CO
inactive: activity, negative = inhibition [1, 21] 1.4% | activity, negative = inhibition [1, 22] 5.65% | Potency [2] | Potency [3] | Potency [4] | Potency [5] | Potency [6] | Potency [7] | Potency [8] | Potency [9] | Potency [10] | Potency [11] | Potency [12] | Potency [13] | Potency [14] | Potency [15] | Potency [16] | Potency [17] | Potency [18] | Potency [19]

Nc1ccc(C(=O)O)c(O)c1
inactive: activity, negative = inhibition [1, 21] 9.01% | activity, negative = inhibition [1, 22] -22.6% | Potency [2] | Potency [3] | Potency [4] | Potency [5] | Potency [6] | Potency [7] | Potency [8] | Potency [9] | Potency [10] | Potency [11] | Potency [12] | Potency [13] | Potency [14] | Potency [15] | Potency [16] | Potency [17] | Potency [18] | Potency [19]

CC1(C)C[C@@H]1C(=O)N/C(=C\CCCCSC[C@H](N)C(=O)O)C(=O)O
inactive: activity, negative = inhibition [1, 21] 10.1% | activity, negative = inhibition [1, 22] -12.7% | Potency [2] | Potency [3] | Potency [4] | Potency [5] | Potency [6] | Potency [7] | Potency [8] | Potency [9] | Potency [10] | Potency [11] | Potency [12] | Potency [13] | Potency [14] | Potency [15] | Potency [16] | Potency [17] | Potency [18] | Potency [19]

O=C(O)COc1ccc(C(=O)c2cccs2)c(Cl)c1Cl
inactive: activity, negative = inhibition [1, 21] 17.6% and 6.75% | activity, negative = inhibition [1, 22] 6.94% and 2.12% | Potency [2] | Potency [3] | Potency [4] | Potency [5] | Potency [6] | Potency [7] | Potency [8] | Potency [9] | Potency [10] | Potency [11] | Potency [12] | Potency [13] | Potency [14] | Potency [15] | Potency [16] | Potency [17] | Potency [18] | Potency [19]

O=C(Nc1ccc(C(=O)O)c(O)c1)c1ccccc1
inactive: activity, negative = inhibition [1, 21] -20.7% | activity, negative = inhibition [1, 22] -1.01% | Potency [2] | Potency [3] | Potency [4] | Potency [5] | Potency [6] | Potency [7] | Potency [8] | Potency [9] | Potency [10] | Potency [11] | Potency [12] | Potency [13] | Potency [20] | Potency [14] | Potency [15] | Potency [16] | Potency [17] | Potency [18] | Potency [19]

c1ccc2sc(SSc3nc4ccccc4s3)nc2c1
inactive: activity, negative = inhibition [1, 21] 6.98% | activity, negative = inhibition [1, 22] -5.71% | Potency [2] | Potency [3] | Potency [4] | Potency [5] | Potency [6] | Potency [7] | Potency [8] | Potency [9] | Potency [10] | Potency [11] | Potency [12] | Potency [13] | Potency [20] | Potency [14] | Potency [15] | Potency [16] | Potency [17] | Potency [18] | Potency [19]

Nc1c(CC(=O)O)cccc1C(=O)c1ccc(Br)cc1
inactive: activity, negative = inhibition [1, 21] 12.5% | activity, negative = inhibition [1, 22] 11.2% | Potency [2] | Potency [3] | Potency [4] | Potency [5] | Potency [6] | Potency [7] | Potency [8] | Potency [9] | Potency [10] | Potency [11] | Potency [12] | Potency [13] | Potency [20] | Potency [14] | Potency [15] | Potency [16] | Potency [17] | Potency [18] | Potency [19]

CCCSc1ccc2nc(NC(=O)OC)[nH]c2c1
inactive: activity, negative = inhibition ([1]; at 12.8 µM (top of the series), parasite line A) -19.4% | activity, negative = inhibition ([1]; at 12.8 µM (top of the series), parasite line B) -12.4% | Potency [2] | Potency [3] | Potency [4] | Potency [5] | Potency [6] | Potency [7] | Potency [8] | Potency [9] | Potency [11] | Potency [13] | Potency [14] | Potency [15] | Potency [16] | Potency [17] | Potency [18]

CC1(C)[C@@H](O)CC[C@]2(C)[C@H]3C(=O)C=C4[C@@H]5C[C@@](C)(C(=O)O)CC[C@]5(C)CC[C@@]4(C)[C@]3(C)CC[C@@H]12
inactive: activity, negative = inhibition [1, 21] -3.83% | activity, negative = inhibition [1, 22] -0.325% | Potency [2] | Potency [3] | Potency [4] | Potency [5] | Potency [6] | Potency [7] | Potency [8] | Potency [9] | Potency [10] | Potency [11] | Potency [12] | Potency [13] | Potency [14] | Potency [15] | Potency [16] | Potency [17] | Potency [18] | Potency [19]
